# PubChem BioAssay (NCI)
# This is part of a sample that, as a whole, favours compounds with a hit. Of some 83,000 tested, about 20% had one in any assay.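 96-well plates, one dose, 48 hours. Percent growth reported; active if below 10.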 Values without a mark were called inactive. Calls of active or inactive are those of the source.
# Key:
# Assay in all cases: NCI-60 one-dose screen, 48 h (100 = growth as untreated, 0 = no growth, -100 = all killed)
# Details in all cases: 10 µM
# [1] = system: HCT-15 colon
# [2] = system: HT29 colon
# [3] = system: SNB-75 CNS
# [4] = system: SNB-19 CNS
# [5] = system: PC-3 prostate
# [6] = system: SK-MEL-5 melanoma
# [7] = system: UACC-62 melanoma
# [8] = system: LOX IMVI melanoma
# [9] = system: SK-MEL-28 melanoma
# [10] = system: U251 CNS
Structure (SMILES),growth [1],growth [2],growth [3],growth [4] [%],growth [5],growth [6],growth [7],growth [8],growth [9],growth [10]
C/C(=N\N=C\c1ccc(Cl)c([N+](=O)[O-])c1)c1ccc2c(c1)Nc1ccccc1S2,50.8%,35.5%,109%,31.2,13.5%,38.8%,38.8%,37.2%,60.9%,–
CC(=O)C1=C(C)NC(SCC(=O)Nc2ccc(S(=O)(=O)Nc3cc(C)on3)cc2)=NC1c1ccccc1 (configuration not stated),96.3%,110%,102%,102,109%,101%,97.1%,–,110%,–
Cc1ccc(C(C)C)cc1NC(=O)c1ccccc1O,35%,103%,46.4%,37.2,33.4%,-45.5% (active),9.83% (active),40.1%,31.1%,–
O=C(N/N=C/c1ccc(B(O)O)o1)c1[nH]c2ccc(Br)cc2c1-c1ccccc1,16.1%,3.98% (active),98.1%,–,19.2%,11.5%,19.4%,32.9%,62.1%,10.1%
O=C(c1ccc(O)cc1)C1[C@H](c2ccccc2Br)[C@@H](c2ccccc2)NC12C(=O)Nc1ccc(Cl)cc12 (some centres not stated),12.3%,-30.4% (active),2.75% (active),–,2.91% (active),-33% (active),6.97% (active),-100% (active),29.2%,–
CC(=O)c1ccc(Nc2nc(SCCC(C)C)nc(-c3ccc(F)cc3)c2C#N)cc1,63.8%,47.9%,52.3%,–,80.2%,93.8%,89.8%,–,83.5%,–
CC(=O)Nc1nc(-c2ccc(N3CCN(C)CC3)c(NS(=O)(=O)c3cccc4c(N(C)C)cccc34)c2)cs1,18.5%,21.7%,56.5%,–,48.7%,12.5%,13.1%,-35.6% (active),-80.1% (active),–
O=C(CSc1nnc(-c2c[nH]c3ccccc23)n1-c1ccccc1)c1ccccc1,79.4%,47.9%,100%,–,65.8%,90.7%,73.4%,29.2%,100%,10.8%
O=C(Nc1ccc(I)cc1)Nc1nc2ccc([N+](=O)[O-])cc2s1,-100% (active),-93.3% (active),-93.4% (active),–,-75.7% (active),-100% (active),-98% (active),-100% (active),-99% (active),-94% (active)
CSc1nc(-c2cccc(C)c2)c2cc(-c3ccccc3)n(C)c2n1,15.3%,9.09% (active),-2% (active),–,21.7%,-44.7% (active),11.1%,21.4%,34.7%,17.4%
Cc1cc2c(c(O)c1Br)-c1ncoc1C(=O)[C@]1(C)CC[C@H](C(C)C)[C@H]21,7.31% (active),5.42% (active),59.6%,–,9.6% (active),-29.9% (active),33.1%,35.6%,46.6%,26.7%
CCNCCCn1c2c(c3cc(OC)c(OC)cc3c1=O)C(=O)c1cc3c(nc1-2)OCO3,-83% (active),26.1%,56.5%,–,43.7%,22.5%,-15.3% (active),-97.9% (active),71%,21.7%
Cc1ccc([N+](=O)[O-])c(C(=O)Nc2ccc(-c3ccc4c(c3)NC(=O)/C4=C\c3ccc[nH]3)cc2)c1,-17.3% (active),46.5%,42.7%,–,21.3%,101%,39.5%,21.9%,94.8%,6.92% (active)
OCCCNc1oc(-c2ccccc2)nc1[P+](c1ccccc1)(c1ccccc1)c1ccccc1,45.9%,6.51% (active),-2.93% (active),–,9.56% (active),-100% (active),-70.2% (active),-16.6% (active),7.68% (active),13.7%
CN1C(=O)N(C)C2SC(N/N=C/c3ccc(F)cc3)=NC21 (configuration not stated),26.1%,16.2%,23.7%,–,66.2%,26.8%,18.4%,40%,63.5%,35.4%
O=C(Nc1nc2ccccc2s1)c1ccc(Br)cc1,85.8%,87.3%,107%,–,82.1%,70.5%,73.3%,82.9%,90.7%,107%
O=C(CNc1nc(-c2ccccc2)cs1)Nc1ccc([N+](=O)[O-])cc1,-23.5% (active),-44.9% (active),87.6%,–,33.7%,-69.3% (active),–,-19.5% (active),-6.86% (active),9.22% (active)
Nc1nnc(-c2c[nH]c3ccc(F)cc23)c(-c2c[nH]c3ncccc23)n1,69.3%,59.5%,29.1%,–,67.5%,63.7%,51.7%,–,71.3%,37.6%
COc1ccc(-c2ccc(/C=N/NC(=O)c3[nH]c4ccc(Br)cc4c3-c3ccccc3)o2)cc1,26.4%,55.1%,33%,–,55.1%,30.3%,30.4%,26.7%,46.9%,26.2%
CC(C)Sc1nc(NC2CC2)c(C#N)c(-c2ccccc2)n1,101%,87.3%,81.3%,–,83%,93.1%,87.1%,80.2%,110%,50.6%
CN1CCc2c(sc3ncnc(N/N=C/c4cn(-c5ccccc5)nc4-c4ccc(Cl)cc4)c23)C1,7.13% (active),5.95% (active),74.1%,–,55.2%,30.7%,9.22% (active),-65.7% (active),45%,18.2%
